For test [1], the target named is T1, Inhibitor of nuclear factor kappa-B kinase subunit epsilon (Homo sapiens) (UniProt Q14164).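 Note: reported values are averaged percent inhibition figures against human IKKε.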
T1 sequence (whole entry): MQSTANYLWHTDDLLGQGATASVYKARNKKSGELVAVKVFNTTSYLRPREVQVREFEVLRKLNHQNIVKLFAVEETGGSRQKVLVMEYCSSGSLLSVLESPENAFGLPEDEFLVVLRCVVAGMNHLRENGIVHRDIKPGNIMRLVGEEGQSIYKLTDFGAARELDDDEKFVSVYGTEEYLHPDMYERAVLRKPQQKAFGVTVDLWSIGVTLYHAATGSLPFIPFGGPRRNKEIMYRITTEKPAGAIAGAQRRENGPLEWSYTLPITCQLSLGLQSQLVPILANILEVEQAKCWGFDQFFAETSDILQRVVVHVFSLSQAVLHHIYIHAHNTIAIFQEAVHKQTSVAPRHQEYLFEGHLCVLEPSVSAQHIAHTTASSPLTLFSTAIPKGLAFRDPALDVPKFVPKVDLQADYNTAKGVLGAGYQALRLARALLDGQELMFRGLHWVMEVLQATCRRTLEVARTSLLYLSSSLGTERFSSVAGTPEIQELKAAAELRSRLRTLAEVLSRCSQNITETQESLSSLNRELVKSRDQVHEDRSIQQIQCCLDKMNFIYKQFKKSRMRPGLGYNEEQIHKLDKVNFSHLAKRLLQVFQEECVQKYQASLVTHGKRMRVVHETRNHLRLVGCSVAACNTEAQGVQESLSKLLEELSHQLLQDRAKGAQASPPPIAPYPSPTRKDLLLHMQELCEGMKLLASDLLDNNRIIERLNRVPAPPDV
The note with it: at 1 µM.

Test [2] has as its target T2, Serine/threonine-protein kinase Nek1 (Homo sapiens) (UniProt Q96PY6).
T2 sequence (whole entry): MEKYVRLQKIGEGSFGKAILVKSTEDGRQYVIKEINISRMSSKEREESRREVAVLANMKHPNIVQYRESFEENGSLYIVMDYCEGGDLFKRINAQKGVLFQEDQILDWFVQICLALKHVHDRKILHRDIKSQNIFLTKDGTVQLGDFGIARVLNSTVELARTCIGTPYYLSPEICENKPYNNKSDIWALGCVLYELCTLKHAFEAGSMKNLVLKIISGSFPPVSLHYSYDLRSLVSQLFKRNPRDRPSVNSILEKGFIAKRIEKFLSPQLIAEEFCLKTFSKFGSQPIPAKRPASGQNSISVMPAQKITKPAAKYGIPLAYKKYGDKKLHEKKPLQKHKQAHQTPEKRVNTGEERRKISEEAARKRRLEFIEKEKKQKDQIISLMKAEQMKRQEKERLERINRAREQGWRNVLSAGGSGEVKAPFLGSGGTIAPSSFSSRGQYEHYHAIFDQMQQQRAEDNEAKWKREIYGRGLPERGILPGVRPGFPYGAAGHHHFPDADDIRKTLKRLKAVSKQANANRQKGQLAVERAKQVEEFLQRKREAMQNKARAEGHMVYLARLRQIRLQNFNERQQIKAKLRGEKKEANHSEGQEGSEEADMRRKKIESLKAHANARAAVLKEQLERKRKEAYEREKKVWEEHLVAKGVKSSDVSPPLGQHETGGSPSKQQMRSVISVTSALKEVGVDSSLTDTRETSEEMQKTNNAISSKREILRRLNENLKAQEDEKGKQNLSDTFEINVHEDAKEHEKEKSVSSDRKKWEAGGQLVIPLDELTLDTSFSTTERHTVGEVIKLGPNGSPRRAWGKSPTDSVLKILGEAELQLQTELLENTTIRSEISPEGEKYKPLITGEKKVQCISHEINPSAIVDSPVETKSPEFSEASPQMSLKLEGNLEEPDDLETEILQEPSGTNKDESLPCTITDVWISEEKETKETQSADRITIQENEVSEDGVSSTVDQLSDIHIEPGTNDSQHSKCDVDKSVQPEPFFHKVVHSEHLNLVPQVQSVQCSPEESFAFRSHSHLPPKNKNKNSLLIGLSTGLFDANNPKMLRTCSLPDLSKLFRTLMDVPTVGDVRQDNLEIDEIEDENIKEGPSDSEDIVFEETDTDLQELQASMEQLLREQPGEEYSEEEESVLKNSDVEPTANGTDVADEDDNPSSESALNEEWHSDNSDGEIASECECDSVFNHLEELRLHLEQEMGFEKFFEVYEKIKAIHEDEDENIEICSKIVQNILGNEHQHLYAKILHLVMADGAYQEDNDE
The note with it: at 0.1 µM.

For test [3], the target named is T2, Serine/threonine-protein kinase Nek1 (Homo sapiens). The note with it: at 1 µM.
Test [4] has as its target T3, Serine/threonine-protein kinase Nek2 (Homo sapiens) (UniProt P51955).
T3 sequence (whole entry): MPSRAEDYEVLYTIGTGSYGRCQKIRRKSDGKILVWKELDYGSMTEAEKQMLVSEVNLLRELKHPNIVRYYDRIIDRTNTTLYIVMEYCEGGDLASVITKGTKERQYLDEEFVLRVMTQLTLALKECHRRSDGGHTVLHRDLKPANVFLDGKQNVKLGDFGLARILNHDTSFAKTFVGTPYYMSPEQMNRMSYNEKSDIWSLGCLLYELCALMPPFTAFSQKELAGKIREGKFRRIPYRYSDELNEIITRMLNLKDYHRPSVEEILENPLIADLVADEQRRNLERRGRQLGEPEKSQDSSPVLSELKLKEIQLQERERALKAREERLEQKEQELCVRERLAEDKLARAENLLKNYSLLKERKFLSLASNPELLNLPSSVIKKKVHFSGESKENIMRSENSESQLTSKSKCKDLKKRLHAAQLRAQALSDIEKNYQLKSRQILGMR
The settings on record: at 0.1 µM.

Test [5] concerns the target T3, Serine/threonine-protein kinase Nek2 (Homo sapiens). The settings on record: at 1 µM.
Test [6] has as its target Serine/threonine-protein kinase Nek6 (Homo sapiens) (UniProt Q9HC98). The settings on record: at 0.1 µM.
Test [7] has the same target. The settings on record: at 1 µM.
Test [8] has as its target Serine/threonine-protein kinase Nek7 (Homo sapiens) (UniProt Q8TDX7). The note with it: at 0.1 µM.
For test [9] the target is unchanged. The note with it: at 1 µM.
Test [10] has as its target T4, Serine/threonine-protein kinase Nek9 (Homo sapiens) (UniProt Q8TD19).
T4 sequence (whole entry): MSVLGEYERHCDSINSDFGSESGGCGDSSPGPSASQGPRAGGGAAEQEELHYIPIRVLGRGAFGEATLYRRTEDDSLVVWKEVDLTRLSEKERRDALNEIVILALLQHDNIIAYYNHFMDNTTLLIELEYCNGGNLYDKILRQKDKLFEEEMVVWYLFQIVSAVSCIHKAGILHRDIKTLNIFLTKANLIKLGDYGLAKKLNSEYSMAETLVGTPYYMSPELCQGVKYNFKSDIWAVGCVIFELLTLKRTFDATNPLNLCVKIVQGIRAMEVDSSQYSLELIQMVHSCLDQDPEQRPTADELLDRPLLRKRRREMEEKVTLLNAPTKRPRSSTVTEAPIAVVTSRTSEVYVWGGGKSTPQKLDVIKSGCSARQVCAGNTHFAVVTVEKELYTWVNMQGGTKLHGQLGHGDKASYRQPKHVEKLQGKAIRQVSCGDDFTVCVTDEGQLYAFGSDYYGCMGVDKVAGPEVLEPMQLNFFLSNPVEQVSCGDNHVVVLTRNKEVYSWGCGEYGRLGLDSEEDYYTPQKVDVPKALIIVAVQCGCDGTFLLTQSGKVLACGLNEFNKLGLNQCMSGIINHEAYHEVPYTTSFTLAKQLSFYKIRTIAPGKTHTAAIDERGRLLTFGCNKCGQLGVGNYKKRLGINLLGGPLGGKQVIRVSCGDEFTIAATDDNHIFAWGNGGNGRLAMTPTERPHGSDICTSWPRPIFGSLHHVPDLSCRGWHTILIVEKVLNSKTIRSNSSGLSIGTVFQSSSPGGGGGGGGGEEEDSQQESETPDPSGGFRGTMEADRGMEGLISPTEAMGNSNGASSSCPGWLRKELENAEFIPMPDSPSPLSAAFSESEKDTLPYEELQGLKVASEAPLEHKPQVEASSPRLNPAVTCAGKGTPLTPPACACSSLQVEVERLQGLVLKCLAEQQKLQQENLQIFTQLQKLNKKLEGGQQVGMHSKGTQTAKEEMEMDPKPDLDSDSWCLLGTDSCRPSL
The settings on record: at 0.1 µM.

Test [11] addresses T4, Serine/threonine-protein kinase Nek9 (Homo sapiens). The note with it: at 1 µM.
Test [12] addresses Serine/threonine-protein kinase PLK1 (Homo sapiens) (UniProt P53350). The settings on record: at 0.1 µM.
For test [13] the target is unchanged. The note with it: at 1 µM.
Test [14] deals with T5, Dual specificity protein kinase TTK (Homo sapiens) (UniProt P33981).
T5 sequence (whole entry): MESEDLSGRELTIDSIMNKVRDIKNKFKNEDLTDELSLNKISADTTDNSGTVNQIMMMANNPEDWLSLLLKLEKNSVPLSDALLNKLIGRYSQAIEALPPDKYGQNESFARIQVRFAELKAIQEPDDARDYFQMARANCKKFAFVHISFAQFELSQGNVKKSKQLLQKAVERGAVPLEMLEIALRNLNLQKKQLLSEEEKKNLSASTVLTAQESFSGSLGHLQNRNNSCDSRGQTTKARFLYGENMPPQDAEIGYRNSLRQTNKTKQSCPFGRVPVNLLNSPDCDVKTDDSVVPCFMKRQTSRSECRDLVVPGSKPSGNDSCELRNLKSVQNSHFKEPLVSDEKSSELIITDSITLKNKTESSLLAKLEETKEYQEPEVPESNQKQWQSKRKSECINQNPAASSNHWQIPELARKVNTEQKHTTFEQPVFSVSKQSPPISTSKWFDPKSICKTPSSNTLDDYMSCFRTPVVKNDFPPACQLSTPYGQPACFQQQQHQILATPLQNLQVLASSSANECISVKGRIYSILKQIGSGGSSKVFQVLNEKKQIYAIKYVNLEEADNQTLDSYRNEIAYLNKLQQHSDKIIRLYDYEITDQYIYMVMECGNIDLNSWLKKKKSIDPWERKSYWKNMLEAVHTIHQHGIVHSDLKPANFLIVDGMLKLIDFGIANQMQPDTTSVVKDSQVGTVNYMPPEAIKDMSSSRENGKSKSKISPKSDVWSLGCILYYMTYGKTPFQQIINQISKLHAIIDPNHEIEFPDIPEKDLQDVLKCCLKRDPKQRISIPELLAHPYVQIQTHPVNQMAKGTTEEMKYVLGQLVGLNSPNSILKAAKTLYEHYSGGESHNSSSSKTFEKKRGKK
The settings on record: at 0.1 µM.

The test system of test [15] is T6, Receptor-type tyrosine-protein kinase FLT3 (Homo sapiens), P36888 [D835Y].
T6 sequence (whole entry): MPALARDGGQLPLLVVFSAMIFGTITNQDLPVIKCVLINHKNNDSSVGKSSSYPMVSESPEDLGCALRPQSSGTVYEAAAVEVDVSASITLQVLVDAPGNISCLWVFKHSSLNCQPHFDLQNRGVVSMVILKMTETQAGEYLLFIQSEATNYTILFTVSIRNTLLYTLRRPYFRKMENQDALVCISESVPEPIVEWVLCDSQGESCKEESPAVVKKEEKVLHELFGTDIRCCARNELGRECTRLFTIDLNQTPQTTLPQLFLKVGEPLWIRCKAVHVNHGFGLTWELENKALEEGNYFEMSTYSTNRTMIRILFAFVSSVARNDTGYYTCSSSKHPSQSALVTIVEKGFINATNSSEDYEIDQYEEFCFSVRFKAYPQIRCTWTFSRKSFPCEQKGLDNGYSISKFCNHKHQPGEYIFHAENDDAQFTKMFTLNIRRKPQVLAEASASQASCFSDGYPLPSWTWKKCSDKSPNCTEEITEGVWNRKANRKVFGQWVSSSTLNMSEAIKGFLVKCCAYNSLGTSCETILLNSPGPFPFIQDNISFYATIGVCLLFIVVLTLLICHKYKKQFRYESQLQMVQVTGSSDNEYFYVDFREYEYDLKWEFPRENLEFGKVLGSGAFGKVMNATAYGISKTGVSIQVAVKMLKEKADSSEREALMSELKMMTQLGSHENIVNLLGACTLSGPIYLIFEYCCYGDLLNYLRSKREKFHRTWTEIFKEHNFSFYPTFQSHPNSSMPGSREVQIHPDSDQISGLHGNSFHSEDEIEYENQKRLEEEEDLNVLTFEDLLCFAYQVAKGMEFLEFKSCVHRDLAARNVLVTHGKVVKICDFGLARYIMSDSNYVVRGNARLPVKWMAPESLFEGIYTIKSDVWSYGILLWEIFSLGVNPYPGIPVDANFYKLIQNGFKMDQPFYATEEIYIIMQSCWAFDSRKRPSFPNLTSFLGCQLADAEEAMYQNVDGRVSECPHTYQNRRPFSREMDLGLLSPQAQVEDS
The settings on record: at 1 µM.

Test [16] deals with Vascular endothelial growth factor receptor 3 (Homo sapiens) (UniProt P35916). The note with it: at 0.1 µM.
Test [17] has the same target. The note with it: at 1 µM.
The target of test [18] is Macrophage colony-stimulating factor 1 receptor (Homo sapiens) (UniProt P07333). The settings on record: at 0.1 µM.
For test [19] the target is unchanged. The note with it: at 1 µM.
The target of test [20] is Tyrosine-protein kinase Fyn (Homo sapiens) (UniProt P06241). The settings on record: at 0.1 µM.

SMILES strings stand for the structures.

Macrophage colony-stimulating factor 1 receptor (Homo sapiens), sequence (P07333 whole entry): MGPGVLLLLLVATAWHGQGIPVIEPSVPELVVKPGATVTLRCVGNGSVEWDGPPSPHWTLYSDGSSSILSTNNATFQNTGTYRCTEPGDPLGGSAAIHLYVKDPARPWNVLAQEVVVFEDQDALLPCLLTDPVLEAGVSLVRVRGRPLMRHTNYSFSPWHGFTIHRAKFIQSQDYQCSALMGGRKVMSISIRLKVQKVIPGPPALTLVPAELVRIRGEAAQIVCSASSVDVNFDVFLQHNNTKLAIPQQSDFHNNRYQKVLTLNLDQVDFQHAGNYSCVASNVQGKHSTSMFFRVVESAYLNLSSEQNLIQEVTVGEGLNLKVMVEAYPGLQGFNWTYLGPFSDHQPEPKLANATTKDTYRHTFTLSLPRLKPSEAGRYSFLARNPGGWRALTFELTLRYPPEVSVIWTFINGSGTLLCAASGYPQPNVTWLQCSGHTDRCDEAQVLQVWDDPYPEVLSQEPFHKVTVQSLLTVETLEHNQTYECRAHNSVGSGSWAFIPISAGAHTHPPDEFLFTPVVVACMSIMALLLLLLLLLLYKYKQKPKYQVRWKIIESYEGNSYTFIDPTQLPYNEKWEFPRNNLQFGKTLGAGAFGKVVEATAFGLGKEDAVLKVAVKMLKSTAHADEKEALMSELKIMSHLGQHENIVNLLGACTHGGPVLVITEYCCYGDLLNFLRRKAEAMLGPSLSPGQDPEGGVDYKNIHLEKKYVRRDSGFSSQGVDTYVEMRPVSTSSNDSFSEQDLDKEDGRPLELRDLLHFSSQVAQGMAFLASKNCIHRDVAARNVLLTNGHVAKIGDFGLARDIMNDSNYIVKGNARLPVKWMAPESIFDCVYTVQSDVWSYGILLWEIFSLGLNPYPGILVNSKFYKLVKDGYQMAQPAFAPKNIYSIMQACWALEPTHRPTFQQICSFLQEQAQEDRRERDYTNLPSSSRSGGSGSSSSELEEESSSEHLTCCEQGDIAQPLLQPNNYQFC
Vascular endothelial growth factor receptor 3 (Homo sapiens), sequence (P35916 whole entry): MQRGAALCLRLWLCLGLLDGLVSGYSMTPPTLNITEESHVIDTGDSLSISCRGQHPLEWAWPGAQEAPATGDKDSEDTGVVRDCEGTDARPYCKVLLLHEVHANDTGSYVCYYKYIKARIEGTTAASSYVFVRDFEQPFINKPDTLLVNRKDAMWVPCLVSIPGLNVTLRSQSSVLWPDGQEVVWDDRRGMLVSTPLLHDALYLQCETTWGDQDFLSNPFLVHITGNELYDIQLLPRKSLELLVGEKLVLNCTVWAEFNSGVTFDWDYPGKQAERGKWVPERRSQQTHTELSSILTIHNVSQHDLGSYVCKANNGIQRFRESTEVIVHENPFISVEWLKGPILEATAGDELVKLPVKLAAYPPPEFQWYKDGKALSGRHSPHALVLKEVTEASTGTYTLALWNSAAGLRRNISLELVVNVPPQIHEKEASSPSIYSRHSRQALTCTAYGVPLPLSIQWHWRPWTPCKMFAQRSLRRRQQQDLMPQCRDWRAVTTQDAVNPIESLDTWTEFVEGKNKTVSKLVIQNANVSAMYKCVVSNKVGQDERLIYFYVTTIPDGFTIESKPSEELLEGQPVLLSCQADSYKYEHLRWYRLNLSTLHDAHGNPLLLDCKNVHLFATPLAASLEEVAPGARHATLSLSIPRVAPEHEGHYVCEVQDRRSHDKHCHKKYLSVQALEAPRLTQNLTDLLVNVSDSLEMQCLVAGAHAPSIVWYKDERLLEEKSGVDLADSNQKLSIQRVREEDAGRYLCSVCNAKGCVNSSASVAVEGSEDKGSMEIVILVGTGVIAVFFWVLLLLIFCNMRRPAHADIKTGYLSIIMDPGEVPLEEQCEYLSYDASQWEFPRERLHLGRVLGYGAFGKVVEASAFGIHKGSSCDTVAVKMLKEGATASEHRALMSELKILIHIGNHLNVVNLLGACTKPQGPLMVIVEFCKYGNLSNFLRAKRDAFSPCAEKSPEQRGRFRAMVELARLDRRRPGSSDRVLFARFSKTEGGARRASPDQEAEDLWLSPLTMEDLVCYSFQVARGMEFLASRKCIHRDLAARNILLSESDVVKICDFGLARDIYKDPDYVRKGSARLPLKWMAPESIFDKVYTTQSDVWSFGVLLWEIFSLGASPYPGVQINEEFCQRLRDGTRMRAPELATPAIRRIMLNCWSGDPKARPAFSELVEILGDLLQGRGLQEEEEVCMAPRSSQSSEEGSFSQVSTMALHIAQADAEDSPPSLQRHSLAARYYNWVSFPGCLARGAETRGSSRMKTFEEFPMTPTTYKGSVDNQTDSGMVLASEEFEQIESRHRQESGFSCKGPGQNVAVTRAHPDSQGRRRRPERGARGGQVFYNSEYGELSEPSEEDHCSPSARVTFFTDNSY
Serine/threonine-protein kinase Nek7 (Homo sapiens), sequence (Q8TDX7 whole entry, looked up): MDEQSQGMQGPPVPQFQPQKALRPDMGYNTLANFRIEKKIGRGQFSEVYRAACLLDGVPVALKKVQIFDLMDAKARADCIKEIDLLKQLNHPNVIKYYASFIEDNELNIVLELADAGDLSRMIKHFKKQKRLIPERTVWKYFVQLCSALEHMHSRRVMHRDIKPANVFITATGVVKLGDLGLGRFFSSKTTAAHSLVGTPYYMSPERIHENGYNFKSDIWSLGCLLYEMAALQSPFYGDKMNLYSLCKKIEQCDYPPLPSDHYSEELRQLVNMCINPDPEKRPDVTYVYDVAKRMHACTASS
Serine/threonine-protein kinase PLK1 (Homo sapiens), sequence (P53350 whole entry): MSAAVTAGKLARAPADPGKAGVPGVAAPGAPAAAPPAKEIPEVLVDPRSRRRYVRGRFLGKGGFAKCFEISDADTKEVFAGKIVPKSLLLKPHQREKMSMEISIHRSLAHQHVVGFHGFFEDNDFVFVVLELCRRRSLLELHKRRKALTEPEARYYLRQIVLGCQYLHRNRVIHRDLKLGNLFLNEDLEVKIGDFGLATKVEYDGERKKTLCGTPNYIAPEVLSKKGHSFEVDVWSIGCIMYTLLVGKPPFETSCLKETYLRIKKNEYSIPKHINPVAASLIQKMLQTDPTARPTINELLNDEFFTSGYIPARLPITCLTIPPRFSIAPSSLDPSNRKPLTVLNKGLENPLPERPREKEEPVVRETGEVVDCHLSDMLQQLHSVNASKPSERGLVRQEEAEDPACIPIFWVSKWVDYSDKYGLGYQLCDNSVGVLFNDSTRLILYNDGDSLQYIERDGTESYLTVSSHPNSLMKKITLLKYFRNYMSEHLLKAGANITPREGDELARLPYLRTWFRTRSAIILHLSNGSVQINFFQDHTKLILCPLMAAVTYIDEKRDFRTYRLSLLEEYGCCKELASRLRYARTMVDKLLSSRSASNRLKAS
Serine/threonine-protein kinase Nek6 (Homo sapiens), sequence (Q9HC98 whole entry): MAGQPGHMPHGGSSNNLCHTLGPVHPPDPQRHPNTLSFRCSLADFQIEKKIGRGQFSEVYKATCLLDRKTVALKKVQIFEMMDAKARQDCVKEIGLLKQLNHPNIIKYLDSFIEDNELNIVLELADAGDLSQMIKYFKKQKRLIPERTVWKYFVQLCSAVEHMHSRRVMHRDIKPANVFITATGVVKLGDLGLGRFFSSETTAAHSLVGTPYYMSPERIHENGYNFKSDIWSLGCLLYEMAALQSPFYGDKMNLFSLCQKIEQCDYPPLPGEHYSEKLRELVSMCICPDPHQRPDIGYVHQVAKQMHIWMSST
Tyrosine-protein kinase Fyn (Homo sapiens), sequence (P06241 2-537 limits assumed): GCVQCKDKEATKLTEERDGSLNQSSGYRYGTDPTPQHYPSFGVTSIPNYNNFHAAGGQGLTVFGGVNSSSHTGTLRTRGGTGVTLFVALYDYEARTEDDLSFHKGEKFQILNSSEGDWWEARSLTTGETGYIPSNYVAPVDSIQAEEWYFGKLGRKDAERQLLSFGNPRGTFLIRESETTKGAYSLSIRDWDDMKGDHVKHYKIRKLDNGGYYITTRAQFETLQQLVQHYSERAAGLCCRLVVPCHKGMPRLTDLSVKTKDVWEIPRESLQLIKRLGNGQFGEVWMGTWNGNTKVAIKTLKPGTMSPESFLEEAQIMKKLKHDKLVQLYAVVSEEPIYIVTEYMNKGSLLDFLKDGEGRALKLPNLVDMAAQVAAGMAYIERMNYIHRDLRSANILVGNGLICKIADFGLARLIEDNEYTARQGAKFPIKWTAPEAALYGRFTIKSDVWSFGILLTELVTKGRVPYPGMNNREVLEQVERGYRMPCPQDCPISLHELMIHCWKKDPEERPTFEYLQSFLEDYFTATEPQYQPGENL

With `COc1ccccc1-c1cc(/C=C2\C(=O)Nc3ncc(Br)cc32)cc(Br)c1O`, the inhibition (in general, the relative decrease from the control value, in per cent) in test [1] was 12.5%; in test [2], 2.67%; in [3], 0.39%; in [4] it was 6.8%; in test [5], 6.16%; in test [6], 3.44%. In addition, the inhibition turned out to be 0.04% in test [7]; 6.5% in [8]; 3.62% in test [9]; 3.73% in test [10]; 3.53% in [11]; 4.19% in [12]. The inhibition in test [13] stood at 9.04%; in [14], 12.7%; in test [15], 4.73%; in [16] it was 1.8%; in [17], 4.28%; in test [18] it was 3.88%. The inhibition in test [19] is 7.16%; in [20], 5.35%.
Turning to `Fc1cccc(COc2ccc(Nc3ncncc3C#Cc3ccccc3)cc2Cl)c1`, the inhibition in test [1] came out at 8.55%; in test [2] it was 3.31%; in test [3] it was 4.09%; in test [4], 5.61%; in test [5], 4.52%; in test [6], 1.91%. In addition, the inhibition in [7] is 3.93%; in test [8], 2.36%; in test [9], 2.64%; in test [10], 10.8%; in [11], 8.71%; in [12], 3.37%. Besides, the inhibition is 3.17% in test [13]; 7.47% in test [14]; -0.95% in test [15]; 4.04% in [16]; 0.69% in [17]; 3.32% in test [18]. The inhibition in test [19] is 4.86%; in [20], 1.15%.

Source of the values: ChEMBL document CHEMBL1961873, “Compounds: GSK PKIS; Assays: Nanosyn kinase panel” (2012).
